Bioassay records (PubChem)
D2 PAM-1: positive allosteric modulators of human D2 dopamine receptor | P14416 | hit rate 0.23% among 360,000 | DiscoveRx D2 beta-arrestin cells, luminescence, 90 min; 100% = 57 uM dopamine signal | potentiation, % (no concentration beside the values) | AID 624464; in the data active = potentiation above about 50%; inconclusive = mostly about 30% to 49%
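PathHunter beta-arrestin assay in DiscoveRx D2 cells. Compounds were added with an EC20 of dopamine (50 nM final) for 90 min at 37 deg C. Luminescence was read 1 h after detection reagent, with 57 uM dopamine as the EC100 control.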
D2 ag-1: D2 dopamine receptor (human) agonism; HEK293 T-REx D2 cells, calcium flux agonist mode; activation, % at 2 µM; hit rate 0.53% among 340,000; AID 485358;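 active = activation over 3 SD above normal in the single-dose calcium agonist read, cut at about 30% in these data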; also: 0% is about no effect
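Tetracycline-induced HEK293 Trex cells with D2 receptor force-coupled to calcium signaling, plated overnight at 30 C and loaded with no-wash calcium dye. Calcium flux read kinetically for 180 s after compound addition; responses flag agonists.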
D2 ag-2: activates the human D2 dopamine receptor; hit rate 0.084% among 360,000; DiscoveRx PathHunter D2 beta-arrestin, luminescence, 90 min; 100% = 57 uM dopamine signal; AID 624465; P14416; activation, % (test concentration not listed); in the data active = activation above about 40%; inconclusive = between about 15% and that limit
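DiscoveRx PathHunter D2 beta-arrestin cells (2,100/well) attached overnight, then compound-stimulated 90 min at 37 C in HBSS/10 mM HEPES/0.1% Tween-20 buffer; beta-galactosidase complementation read by luminescence after 1 h at ambient temperature. Dopamine 57 uM final (EC100) as control.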
D2 antag: antagonists of human D2 dopamine receptor; HEK293 TREx D2 cells, calcium flux, dopamine EC80; inhibition, % at 10 µM; hit rate 2% among 340,000; AID 485344; in the data active = inhibition above about 30%; inactive = below that, where a call was filed; also: 0% is about no effect
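Overnight-induced (tetracycline, 30 C) HEK293 T-REx cells carrying force-coupled D2 receive a no-wash calcium dye, then compound, then EC80 dopamine at 180 s; signals are read kinetically throughout.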
D2 PAM-2: D2 dopamine receptor (human) potentiation. P14416. HEK293 T-REx D2, calcium flux, EC20 dopamine potentiation. potentiation, % at 10 µM. hit rate 0.34% among 340,000;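 active = potentiation over 3 SD above the plate norm, cut at about 30% in these data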; also: 0% is about no effect
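Potentiation of an EC20 dopamine calcium response is measured in a force-coupled, tetracycline-inducible Hek293 Trex D2 line. Compound-only kinetic reads over 180 s flag agonists before dopamine addition.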
D3 ag: D3 receptor agonism confirmed, beta-arrestin readout. shares compounds with D2 ag-1. DiscoveRx D3 beta-arrestin cells, luminescence, 90 min. Potency, µM (titrated, usually from 76.9 µM), for inactives: at the top dose activation, actives largely listed as activators. hit rate 4% among 2,300;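 also: potency is read from the fitted curve at half-maximal effect; 100% = dopamine control response; nearly all actives have a fitted effect of over 70% in size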
Target sequence (P35462 whole entry, looked up): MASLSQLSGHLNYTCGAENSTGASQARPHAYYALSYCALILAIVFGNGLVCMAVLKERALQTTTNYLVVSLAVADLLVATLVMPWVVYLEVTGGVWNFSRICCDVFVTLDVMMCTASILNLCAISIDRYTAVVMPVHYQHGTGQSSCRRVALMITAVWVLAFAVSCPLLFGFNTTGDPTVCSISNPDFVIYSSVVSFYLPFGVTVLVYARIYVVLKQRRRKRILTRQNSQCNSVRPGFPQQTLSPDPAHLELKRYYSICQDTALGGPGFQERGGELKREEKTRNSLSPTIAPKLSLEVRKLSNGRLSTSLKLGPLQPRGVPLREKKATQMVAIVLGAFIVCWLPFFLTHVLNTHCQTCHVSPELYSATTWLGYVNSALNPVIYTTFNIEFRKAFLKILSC
D2 ag-3: D2 receptor agonism, beta-arrestin counterscreen | shares compounds with D2 ag-1 | DiscoveRx PathHunter D2 beta-arrestin, luminescence, 90 min; response scale: percent relative to full dopamine signal | Potency, µM (series often up to 76.9 µM), for inactives: at the top dose activation, usual class: activators | hit rate 5.9% among 2,300; also: potency is read from the fitted curve at half-maximal effect; % of control where 0% means no effect; nearly all actives have a fitted effect of over 70% in size
* marks the source's active call; other numbers are inactive results; ? = inconclusive; / = no result given. Only some compounds are listed: those with a hit (about 2.4% of all), similar ones and a draw of the others. Unless noted, calls follow the shape of the dose curve; as a rule, active = well fitted activation curve with a large enough effect; inconclusive = small, poorly fitted or top-dose-only effect; inactive = flat fitted curve, though single readings scatter.

SMILES	D2 PAM-1	D2 ag-1	D2 ag-2	D2 antag	D2 PAM-2	D3 ag	D2 ag-3
Cn1c(CC(=O)NCCO)c(Sc2ccccc2)c2ccccc21	-3.6	50.3*	-4.7	-4.0	-22.5	-4.8%	-1.9%
Cc1cc(=O)oc(C)c1C(=O)NCCCN1CCN(c2ccccc2F)CC1	-10.1	58.4*	5.6	46.8*	-33.2	?	8.7%
O=C(Nc1ccccc1)NC1CCN(Cc2c(F)cccc2Cl)CC1	-22.2	-0.5	1.7	-13.1	-21.4	/	/
Cc1ccc(-c2csc(NC(=O)C[n+]3cc(-c4ccccc4)n4c3CCC4)n2)cc1	3.6	77.1*	7.3	63.8*	-20.8	6.8%	17.9%
O=C(CN1CCc2ccccc2C1)NC1CCCC1	-8.2	-1.6	1.5	13.8	9.5	2.2%	3.7%
COc1ccc(NC(=O)c2c(NCc3ccc(C)o3)sc3c2CCC(C)C3)cc1 (stereo not given)	/	-1.9	/	/	6.5	/	/
C=CCn1c(SCC(=O)NCC(c2ccccc2)N(C)C)nnc1C1CCCCC1 (stereo not given)	-11.4	0.0	-1.8	16.8	14.3	-10.0%	-2.2%
CN(C)S(=O)(=O)c1cc(NC(=O)CN2CCN(c3ccccc3F)CC2)ccc1Cl	5.3	54.0*	?	53.2*	-10.6	?	?
COc1ccc(-c2ccnc3c2c(=O)n(C)c(=O)n3C)cc1OC	/	0.7	/	/	-10.3	/	/
CC1CN(C(=O)N2CCC(C(=O)NCCCc3ccccc3)CC2)c2ccccc2O1 (stereo not given)	/	-0.9	/	/	8.2	/	/
CCCN(CC(=O)Nc1ccc(Cl)cc1Cl)C(=O)/C=C/c1ccco1	-16.9	41.6*	1.0	17.3	-16.9	-3.0%	0.4%
CCc1ccccc1NC(=S)N1CCN(c2ccccn2)CC1	-16.4	32.8*	2.8	0.9	-16.3	-7.0%	?
On1c(-c2ccccc2Cl)nc2ccccc21	0.1	3.1	-3.5	8.3	11.0	/	/
CCN(CC)S(=O)(=O)c1ccc(Cl)c(C(=O)NC2CCN(Cc3ccccc3)CC2)c1	-33.9	0.0	-1.2	25.5	-19.9	/	/
COc1cc2[nH]c(=O)n(CCC(=O)NCCCN3CCN(c4ccccc4F)CC3)c(=O)c2cc1OC	-17.2	50.8*	6.5	95.8*	-34.1	?	19.1%
CCCc1nnc(SCc2cc(=O)c3c(C)cc(C)cc3[nH]2)n1C	/	0.3	/	/	5.8	/	/
O=C(c1cccs1)N1CCCc2cc(NS(=O)(=O)c3ccc(F)cc3)ccc21	/	-2.6	/	/	1.9	/	/
CCN(CC)CC(O)Cn1c(-c2ccccc2Cl)nc2ccccc21 (stereo not given)	-19.4	44.7*	-2.3	-9.5	0.8	3.4%	-2.5%
CCOC(=O)c1[nH]c2ccccc2c1NC(=O)c1cc(OCC)c(OCC)c(OCC)c1	/	-0.4	/	/	3.6	/	/
Cc1ccc(CN(C)C(=O)COC(=O)CSc2cc(C)c3ccccc3n2)cc1	2.0	0.4	-5.2	-23.7	-4.2	-2.8%	-0.5%
CCCCn1c(CNC(=O)C23CC4CC(CC(C4)C2)C3)nnc1SCC(=O)Nc1nnc(C)s1	-3.9	-0.4	-3.4	6.2	-4.2	/	/
Cc1cccc(NC(=O)N2CCc3ccccc3C2)c1C	-5.5	26.1	-6.3	4.7	-5.6	-13.1%	0.5%
C=CCC1NCCc2c(Br)cccc21 (stereo not given)	-11.2	47.1*	3.6	29.2	-16.4	-14.9%	-0.1%
COc1ccccc1CNC(=O)COC(=O)c1ccc(N2CCCC2=O)cc1	-2.6	1.7	-2.0	11.6	-17.8	11.3%	2.0%
Cc1ccc(C)c(N2CCN(c3nc4ccccc4c4nc(CCn5nc(C)cc5C)nn34)CC2)c1	/	-0.1	/	/	12.7	/	/
SMILES	D2 PAM-1	D2 ag-1	D2 ag-2	D2 antag	D2 PAM-2	D3 ag	D2 ag-3
CCOC(=O)c1c(C)c(C(=O)NCCCN2CCCC2=O)c(C)n1CC	-15.1	62.0*	0.6	-7.4	-18.9	-4.6%	-3.8%
Cc1cccc(Cn2c(CNS(=O)(=O)c3ccc(Cl)s3)nc3cccnc32)c1	/	-0.8	/	/	-1.6	/	/
COc1ccc(NC(=O)CC2C(=O)N(c3cccc(C)c3)C(=O)N2Cc2cccnc2)cc1 (stereo not given)	/	0.1	/	/	1.5	/	/
O=C(C1CCCN1S(=O)(=O)c1cccc2cccnc12)N1CCN(c2ccccc2)CC1 (stereo not given)	-6.0	7.8	-2.8	6.7	4.6	-18.7%	-3.9%
CC(C)C(C(=O)Nc1ccccc1)N1C(=O)c2ccccc2C1=O (stereo not given)	-2.2	-0.4	-5.9	-9.0	-7.1	/	/
Cc1cccc(Cc2c(C)nc3nc(SCC(=O)NCc4ccc(F)cc4)nn3c2C)c1	/	0.7	/	/	-7.0	/	/
CN(Cc1cccs1)C(=O)CCNS(=O)(=O)c1ccc(Br)cc1	1.1	-0.3	7.1	-24.5	5.5	-5.3%	-0.3%
COCCNC(=O)c1ccc(CS(=O)(=O)c2ccccc2OC)o1	-2.0	-1.2	-19.8	5.6	9.2	/	/
COc1ccc(-c2noc(CSc3nnc(-c4ccncc4)n3-c3ccc(C)cc3)n2)cc1	/	2.9	/	/	-2.7	/	/
CN(Cc1ccccc1)C(=O)c1ccc(NC(=O)Cc2cccc(NC(=O)C3CCN(C(=O)C4CCC4)CC3)c2)cc1	-7.2	0.6	1.6	-6.5	9.1	-0.6%	-1.7%
O=C(Nc1nc2n(n1)C(c1ccc(F)cc1)C=C(c1ccccc1)N2)c1ccco1 (stereo not given)	/	4.4	/	/	4.8	/	/
O=S(=O)(NCCN1CCCC1)c1cccc2cccnc12	-5.6	0.6	-2.4	-9.8	0.5	/	/
O=C(CCN1CCN(c2ccccc2)CC1)Nc1cccc(Br)c1	-8.4	59.8*	-0.8	75.2*	-22.0	21.0%	12.0%
Cc1cc2oc(=O)cc(CN3CCN(S(=O)(=O)c4ccc5c(c4)OCCO5)CC3)c2cc1C	-4.4	-1.2	-3.5	0.3	9.6	/	/
CCOC(=O)N1CCC(NC(=O)Cc2ccccc2)CC1	-15.7	0.1	-5.3	-1.4	-3.0	/	/
CC(CCc1ccc(O)cc1)N(C)CCc1ccccc1 (stereo not given)	-16.1	38.7*	-1.0	90.7*	-25.0	1.3%	-0.1%
CC1CN(C(=O)c2ccccc2OCc2ccc(Cl)cc2Cl)CC(C)O1 (stereo not given)	-1.8	-0.2	-2.7	-14.8	-5.8	-7.3%	-1.5%
CCCCC(=NCCc1c(C)[nH]c2ccccc12)C1=C(O)CC(c2ccccc2)CC1=O (stereo not given)	0.5	0.4	3.9	-0.1	/	-6.0%	-2.8%
